Records with an inconclusive call do not appear. Entries that show only a call come without a potency. Values without a mark were called inactive. The source made the active and inactive calls. The call rests on the fitted dose curve; in most records, active means well fitted inhibition curve with a large enough effect; inconclusive means small, poorly fitted or top-dose-only effect; inactive means no such curve, though single readings can be large or run the other way. Peptide text beside a SMILES is read from it.
What follows are compounds tested against Retinaldehyde dehydrogenase 3 (Homo sapiens) (UniProt P47895) (assay: qHTS for Inhibitors of the Aldehyde Dehydrogenase Family (ALDH1A3) Primary screen (AID 2061315)). Conditions: ALDH inhibition qHTS; series mostly up to 56 µM.
With `CCN(CCN(C)C)C(=O)CNCc1cc(C(N)=O)ccn1` the Potency was “inactive”. For `Nc1nc2c(ncn2CCC(CO)CO)c(=O)[nH]1`, the Potency was “inactive”. For `C=C1C(=O)O[C@@H]2/C=C(\C)CC/C=C(\C)CC[C@@H]12`, the Potency was “inactive”. In the case of `C[C@H](/C=C/[C@@]1(O)[C@H](C)CC(=O)CC1(C)C)O[C@@H]1O[C@H](CO[C@@H]2OC[C@@H](O)[C@H](O)[C@H]2O)[C@@H](O)[C@H](O)[C@H]1O`, the Potency is reported as “inactive”. With `CC(=O)NCc1cccc(OC[C@@H](O)CNCCc2ccc(NS(=O)(=O)c3ccccc3)cc2)c1` the Potency was “inactive”. `C=C1CC23CC1CCC2C12OC(=O)C(C)(C(O)CC1O)C2C3C(=O)O` (centres undefined) was tested, and the Potency was “inactive”. `O=C(O)C(Cc1ccccc1)NC(=O)C1CCCN1` (stereo not drawn) (H-Pro-Phe-OH; configuration not given here) was tested, and the Potency was “inactive”. With `COc1cc(C)c(C(=O)O[C@H]2[C@@H](OC(C)=O)[C@H](n3ccc(=O)[nH]c3=O)O[C@@H]2CO)c(OC)c1` the Potency was “inactive”. With `CC1(C)CC[C@]2(C(=O)O[C@@H]3O[C@H](CO)[C@@H](O)[C@H](O)[C@H]3O)[C@H](O)C[C@]3(C)C(=CCC4[C@@]5(C)CC[C@H](O[C@@H]6OC[C@@H](O)[C@H](O)[C@H]6O)[C@@](C)(C(=O)O)C5CC[C@]43C)[C@@H]2C1` (some centres undefined) the Potency was “inactive”. With `CC(C)=CCC[C@](C)(O[C@@H]1O[C@H](CO)[C@@H](O)[C@H](O)[C@H]1O)[C@H]1CC[C@]2(C)[C@@H]1[C@H](O)CC1[C@@]3(C)CC[C@H](O)C(C)(C)C3[C@@H](O[C@@H]3O[C@H](CO)[C@@H](O)[C@H](O)[C@H]3O[C@@H]3OC[C@@H](O)[C@H](O)[C@H]3O)C[C@]12C` (some centres undefined) the Potency was “inactive”. For `CS/C=C/C(=O)O[C@@H]1CCC2=CC(=O)C(=C(C)C)C[C@]2(C)[C@H]1C`, the Potency was “inactive”. For `CC(=O)O[C@H]1C[C@@](O)(C(C)C)[C@@H]2[C@@H](OC(=O)c3ccc(O)cc3)CC(C)=CC[C@@]12C`, the Potency was “inactive”. In the case of `CC1C(=O)CC2C3CCC(C(=O)O)C12CC3(C)CO` (centres undefined), the Potency is reported as “inactive”. For `CN1c2c(nc(N)[nH]c2=O)NC[C@@H]1CNc1ccc(C(=O)N[C@@H](CCC(=O)O)C(=O)O)cc1`, the Potency was “inactive”. With `CC(C)=CCC/C(C)=C/CO[C@@H]1O[C@H](CO[C@@H]2O[C@@H](CO)[C@H](O)[C@H]2O)[C@@H](O)[C@H](O)[C@H]1O` the Potency was “inactive”. With `NC1CCCCN(c2c(F)cc3c(=O)c(C(=O)O)cn(C4CC4)c3c2Cl)C1` (centres undefined) the Potency was “inactive”. For `CC(=O)OCCC(C)CCC1C(C)(O)CCC2C(C)(C)CCCC21C` (centres undefined), the Potency was “inactive”. `CC1(C)COC(=O)[C@@H]1O[C@@H]1O[C@H](CO)[C@@H](O)[C@H](O)[C@H]1O` was tested, and the Potency was “inactive”. With `C[C@@H]1O[C@@H](O[C@H]2[C@H](OC(=O)[C@]34CCC(C)(C)C[C@H]3C3=CCC5[C@@]6(C)C[C@H](O)[C@H](O[C@@H]7O[C@H](C(=O)O)[C@@H](O)[C@H](O)[C@H]7O)[C@@](C)(CO)C6[C@H](O)C[C@@]5(C)[C@]3(C)C[C@H]4O)O[C@@H](CO)[C@@H]2O)[C@H](O)[C@H](O)[C@H]1O[C@@H]1OC[C@@H](O)[C@H](O[C@H]2OC[C@](O)(CO)[C@H]2O)[C@H]1O` (some centres undefined) the activity change, negative = inhibition was 16.1% [at 11.2 µM]. With `C=CC1(C)CC(OC(=O)C(=C)C(O)COC(C)=O)C(C(=C)C(=O)OC)C(O)C1C(=C)CO` (centres undefined) the Potency was “inactive”. In the case of `COc1c(C)c(OCC=C(C)C)cc2c1CNC2=O`, the Potency is reported as “inactive”. For `C=C1C(OC(C)=O)C(=O)C2C(C)(C)C(OC(C)=O)CCC2(C)C1CC(OC(C)=O)/C(C)=C/COC(C)=O` (centres undefined), the Potency was “inactive”. `C=C1C(OC(C)=O)[C@@]23CCC4[C@](C)(C(=O)O)CCC[C@@]4(C)[C@]2(O)CC[C@H]1C3` (some centres undefined) was tested, and the Potency was “inactive”. `C[C@]12CC/C(=N\OCC(=O)O)C=C1CC[C@@H]1[C@@H]2[C@@H](O)C[C@@]2(C)[C@H]1CC[C@]2(O)C(=O)CO` was tested, and the Potency was “inactive”. For `COC(=O)C1=CO[C@@H](O[C@@H]2O[C@H](CO)[C@@H](O)[C@H](O)[C@H]2O)[C@@H]2[C@@H](C(=O)OC)[C@@H](O)C(O)[C@H]12` (some centres undefined), the Potency was “inactive”. With `COC(=O)/C=C/C12COC(C)(C)C1C(O)C(OC(C)=O)C1(C)C2CCC2(C)C(c3ccoc3)OC(=O)C3OC321` (centres undefined) the Potency was “inactive”. For `C/C=C(\C)C(=O)OCC1OC(OC2OC(CO)C(O)C(O)C2O)C(O)C(O)C1O` (centres undefined), the Potency was “inactive”. `CC(=O)O[C@@H]1C[C@@H](C)[C@](O)(CCC2=CC(=O)OC2)[C@@]2(C)CCCC(C)(C)C12` (some centres undefined) was tested, and the Potency was “inactive”. For `C/C(=C\CCC(C)CCO)C(=O)OC[C@H]1O[C@@H](O[C@@H]2OC=C(C(=O)O)[C@H]3CC[C@](C)(O)[C@@H]23)C(O)[C@@H](O)C1O` (some centres undefined), the Potency was “inactive”.

— PubChem BioAssay (NCATS)
